Test results published in PubChem BioAssay (NCI).
Compounds without any hit were thinned out: in the full panel of roughly 83,000, 20% have a hit.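 Step 1: grow cells in 96-well plates. Step 2: add test compound at a single concentration. Step 3: incubate 48 h. Step 4: record percent growth.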 Values without a mark were called inactive. The source made the active and inactive calls. The calls were made as follows: active = growth percent below 10; inactive = the rest.

What was measured:
Experiment in all cases: NCI-60 one-dose screen, 48 h (100 = growth as untreated, 0 = no growth, -100 = all killed)
Settings in all cases: 10 µM unless noted
DU-145 prostate = test system: DU-145 prostate
K-562 leukemia = test system: K-562 leukemia
MALME-3M melanoma = test system: MALME-3M melanoma
MDA-MB-231 breast = test system: MDA-MB-231 breast
RXF 393 renal = test system: RXF 393 renal
SF-268 CNS = test system: SF-268 CNS
SF-295 CNS = test system: SF-295 CNS
SF-539 CNS = test system: SF-539 CNS
UACC-257 melanoma = test system: UACC-257 melanoma
M14 melanoma = test system: M14 melanoma

SMILES	growth (DU-145 prostate)	growth (K-562 leukemia)	growth (MALME-3M melanoma)	growth (MDA-MB-231 breast)	growth (RXF 393 renal)	growth (SF-268 CNS)	growth (SF-295 CNS)	growth (SF-539 CNS)	growth (UACC-257 melanoma)	growth (M14 melanoma)
COc1cc(C(=O)Nc2cc(OC)c3ccn(C)c3c2)cc2c1C[C@]1(C)CC[C@@H](O)C(C)(C)[C@H]1O2	32.1%	9.98% (active)	31%	30.6%	-32.8% (active)	27.3%	-44.2% (active)	-26.1% (active)	32.5%	-32.7% (active)
O=[N+]([O-])c1ccc(Oc2ccc(-c3ccccc3)cc2)cc1	97.5%	70.8%	109%	88.5%	102%	94.5%	89.4%	94.7%	98.1%	98.3%
N#C/C(=C/c1ccc(O)c([N+](=O)[O-])c1)c1nc(-c2ccc([N+](=O)[O-])cc2)cs1	60.3%	19.5%	30.5%	39.5%	77.7%	50.5%	29.6%	47.2%	20.2%	41.5%
O=c1c2ccccc2oc2ccc(OCCCCCN3CCCCCC3)cc12	94.1%	21.3%	40.2%	77.6%	58.6%	79%	87.8%	79.4%	2.91% (active)	31.5%
NCCN1CCNCC1	104%	106%	109%	105%	135%	102%	109%	95.6%	25.9%	101%
Cc1ccn2c3c(c(C(=O)O)c2c1)C(=O)c1ccccc1C3=O	-55.7% (active)	85.4%	-62.7% (active)	77.2%	56.9%	80.3%	26.9%	65.8%	56.4%	-43.5% (active)
CCN(CC)CC#CCOC(=O)[C@]1(C)CCC[C@]2(C)[C@H]3C[C@H]4C(C(C)C)=C[C@]3(CC[C@H]21)[C@@H]1C(=O)CCC(=O)[C@@H]14	71%	18.6%	45.3%	69%	15.3%	68.9%	59.6%	66.8%	56.9%	51.4%
O=C(O)CCNC1CCCCC1	112%	100%	144%	100%	137%	97.8%	131%	95.7%	20.9%	93.3%
C=C1C(=O)O[C@H]2[C@H]1CC/C(COC(=O)c1cccnc1)=C\CC[C@@]1(C)O[C@@H]21	16.4%	16.4%	66.9%	79.9%	46%	90.7%	102%	60.2%	57.8%	58.3%
COc1ccccc1Nc1nnc(-c2ccc(Cl)cc2)o1	72.3%	11.7%	46.3%	63.5%	74.6%	60.5%	40.3%	57.1%	65.8%	21.7%
Nc1cc(N)c(S(=O)(=O)O)cc1N=Nc1cc([N+](=O)[O-])ccc1O	111%	80.8%	103%	103%	103%	102%	107%	102%	99.2%	100%
COc1cc([C@H](C)c2ccc3ccccc3c2)cc(OC)c1OC	17.6%	8.51% (active)	64%	33.8%	-10.5% (active)	55.3%	13.5%	-19.3% (active)	51.4%	17.5%
C=C1C(=O)O[C@H]2[C@H]1CC/C(COC(=O)CCCCCCCC(=O)OC/C1=C/CC[C@@]3(C)O[C@H]3[C@H]3OC(=O)C(=C)[C@@H]3CC1)=C\CC[C@@]1(C)O[C@@H]21	27.8%	3.32% (active)	-19.7% (active)	-10.3% (active)	-70.6% (active)	30.9%	86.7%	-1.74% (active)	58.2%	8.2% (active)
CCCCc1n(Cc2ccc3ccccc3n2)cc[n+]1Cc1ccc2ccccc2c1	25.1%	6.43% (active)	-22.2% (active)	-29.2% (active)	-14.3% (active)	19.3%	0.543% (active)	14.3%	-32.7% (active)	-16.9% (active)
Nc1c(C(=O)c2ccccc2)sc2nc(-c3cc4ccccc4o3)cc(-c3ccc(Cl)cc3)c12	90.8%	102%	101%	85.5%	113%	94.8%	129%	105%	104%	107%
CS(=O)(=O)O[C@@H]1C(=O)N(c2cc3c4ccccc4ccc3c3ccccc23)[C@H]1c1ccc(F)cn1	11.5%	10.3%	74.2%	50.1%	18.6%	43.4%	9.48% (active)	15.7%	41.7%	30.2%
O=C1c2ccccc2C(=O)c2c1oc1c2c(=O)[nH]c2ccc(Cl)cc21	-45.4% (active)	12.9%	-51.7% (active)	-42.2% (active)	-46.3% (active)	-31.7% (active)	-1.34% (active)	-28% (active)	18.8%	10.4%
CCCCCCCCCCCCCC1=NCC[N+]1(CCO)Cc1ccccc1 (stereo not given)	-89.2% (active)	-50.9% (active)	-75.8% (active)	-79.9% (active)	-92.3% (active)	-69.9% (active)	-71.7% (active)	-93.8% (active)	-71.8% (active)	-79.4% (active)
CSc1cccc(NC(=O)Nc2nc3c(C)cccc3s2)c1	114%	89.8%	93.5%	116%	104%	104%	97.3%	89.3%	98.7%	98%
C=C1C(=O)O[C@H]2[C@H]1CC/C(COC(=O)n1ccnc1)=C\CC[C@@]1(C)O[C@@H]21	96.8%	86.7%	90.8%	95.9%	102%	110%	100%	102%	90.7%	84.3%
O=C1NC(c2ccc(F)cc2)N=C2C(c3ccccc3)=NOC12 (stereo not given)	110%	105%	112%	115%	105%	107%	108%	105%	96.7%	110%

SMILES	growth (DU-145 prostate)	growth (K-562 leukemia)	growth (MALME-3M melanoma)	growth (MDA-MB-231 breast)	growth (RXF 393 renal)	growth (SF-268 CNS)	growth (SF-295 CNS)	growth (SF-539 CNS)	growth (UACC-257 melanoma)	growth (M14 melanoma)
CC1=C/C(=N\N=C2/C=C(C)CC(C)(C)C2)CC(C)(C)C1	105%	86.9%	96.4%	106%	114%	93.4%	102%	105%	90.2%	103%
COc1cc(/C=N/Nc2nc(-c3ccc(F)cc3)c(C#N)c(N3CCOCC3)n2)ccc1O	96.3%	85.3%	122%	99.8%	-0.23% (active)	99.8%	106%	93.7%	102%	114%
Cc1c(C(=O)Nc2nc3ccccc3[nH]2)cnn1-c1ccccn1	112%	93.5%	106%	109%	105%	107%	102%	98.9%	82.4%	111%
COc1cc(C(=O)N2CCN(c3ccccc3OC)CC2)c(NC(=O)c2cnccn2)cc1OCc1ccccc1	104%	10.8%	115%	73.1%	113%	114%	97.5%	88.9%	78%	98.4%
COc1cc(/C=C/C(=O)/C=C/c2cc3ccc(Cl)cc3n(Cc3ccccc3)c2=O)ccc1O	-35.1% (active)	3.2% (active)	4.83% (active)	-16.7% (active)	-79.9% (active)	13.7%	5.91% (active)	9.94% (active)	-13.9% (active)	-11.3% (active)
CCCn1c2cc(OCc3cn(-c4ccc(Br)cc4)nn3)ccc2c2ccnc(C)c21	90.2%	35.4%	87.1%	50.5%	51%	88%	65.6%	36.4%	53.3%	67.5%
C=C(C)[C@@H]1CC[C@]2(C(N)=O)CC[C@]3(C)[C@H](CC[C@@H]4[C@@]5(C)CCCNC(C)(C)[C@@H]5CC[C@]43C)[C@@H]12	92.4%	7.26% (active)	75%	62.4%	72.4%	85.8%	80.9%	65.4%	57.6%	86.8%
C=C1C(=O)O[C@H]2[C@H]1CC/C(COC(=O)CCCCCCC(=O)OC/C1=C/CC[C@@]3(C)O[C@H]3[C@H]3OC(=O)C(=C)[C@@H]3CC1)=C\CC[C@@]1(C)O[C@@H]21	40.4%	2.63% (active)	-2.86% (active)	-1.66% (active)	-72.8% (active)	54.2%	94.9%	21.1%	70.7%	30.6%
COc1ccc2c(c1)Oc1nc(N)c(C#N)c(N)c1C2Sc1ccc(O)cc1 (stereo not given)	105%	14.6%	70.8%	79.4%	90.8%	95%	104%	99.4%	105%	103%
COc1ccc(/C=C/C(=O)Nc2ncnc3nc[nH]c23)cc1	92.1%	81.2%	96.4%	109%	95.4%	93.5%	107%	100%	100%	87.8%
C[C@@H]1C(=O)[C@@H]2C[C@@H](O)[C@@H](O)C[C@]2(C)[C@H]2CC[C@@]3(C)C(=C12)CC[C@@H]3[C@@](C)(O)[C@H](O)CCC(C)(C)O	99.2%	94.9%	103%	107%	116%	98.2%	108%	103%	-10.5% (active)	105%
CC(C)(C)c1nn(-c2ccccc2)c2c1COCN2Cc1ccc(Cl)cc1	103%	47.5%	90.2%	95.1%	100%	103%	95.9%	83.6%	114%	91.8%
CCOC(=O)/C(=C/c1c(-c2ccccc2)[nH]c2ccccc12)C(=O)c1ccc(Cl)cc1	65.9%	5.66% (active)	92.8%	63%	54.3%	56.1%	-15.3% (active)	81.5%	77.2%	39.5%
N#Cc1c(-c2ccc(F)cc2)nc(N=Nc2c(O)[nH]c3ccc(Cl)cc23)nc1N1CCOCC1	40%	62.4%	38%	26.9%	8.65% (active)	41.4%	13.9%	2.98% (active)	57.3%	51.5%
COc1cccc2c1-c1ccccc1C2=O	17.7%	8.78% (active)	59.7%	29.6%	-2.91% (active)	48.2%	9.85% (active)	-3.06% (active)	51.5%	-1.41% (active)
C=C1C(=O)O[C@H]2[C@H]1CC/C(COC(=O)c1cc3ccccc3o1)=C\CC[C@@]1(C)O[C@@H]21	-24.2% (active)	-2.5% (active)	-70.3% (active)	-38.8% (active)	-83.4% (active)	4.87% (active)	74.8%	-40.7% (active)	40.5%	-53.9% (active)
C/C(=N\NC(=O)c1ccncc1)c1ccc(N)cc1	107%	83.6%	98.5%	98.4%	106%	99.2%	99.4%	98.5%	93%	102%
CCOC(=O)c1c(C)nc2c(c1N)/C(=C/c1ccc[nH]1)C(=O)N2Cc1ccc(C(F)(F)F)cc1	79.1%	63.4%	62.1%	18.3%	48.6%	55.5%	29.4%	40.4%	77.6%	69.8%
O=C1NN(c2ccccc2)C(c2ccc(Cl)cc2)N2CCC[C@H]12 (stereo not given in full)	100%	97%	92.2%	113%	108%	97.4%	101%	111%	94.7%	97.9%
C=C1C(=O)O[C@H]2[C@H]1CC/C(COC(=O)c1c[nH]c3ccccc13)=C\CC[C@@]1(C)O[C@@H]21	-68.6% (active)	-16.1% (active)	-73.7% (active)	-68.8% (active)	-90.6% (active)	-40.8% (active)	50.2%	-61.3% (active)	-58.8% (active)	-64.7% (active)
COc1ccc(N(C)c2nc(Cl)nc3ccn(C)c23)cc1	2.61% (active)	7.28% (active)	84.8%	0.175% (active)	48.3%	24.3%	15.5%	-32% (active)	49.6%	-0.998% (active)
